Assay results taken from PubChem BioAssay (NCI).
The panel holds about 83,000 compounds, 20% with a hit somewhere; the sample as a whole holds those more often.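 Percent growth is the endpoint: 0 to 100 indicates growth inhibition (40 means 60% inhibition), 0 means no net growth, and negative values indicate cell death.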 Activity calls are given as the source filed them. The calls were made as follows: active = growth percent below 10; inactive = the rest.

Columns and labels:
Assay in all cases: NCI-60 one-dose screen, 48 h (100 = growth as untreated, 0 = no growth, -100 = all killed)
Settings in all cases: 10 µM unless noted
HCT-15 colon = tested on: HCT-15 colon
HT29 colon = tested on: HT29 colon
SNB-75 CNS = tested on: SNB-75 CNS
SNB-19 CNS = tested on: SNB-19 CNS
U251 CNS = tested on: U251 CNS
PC-3 prostate = tested on: PC-3 prostate
SK-MEL-5 melanoma = tested on: SK-MEL-5 melanoma
UACC-62 melanoma = tested on: UACC-62 melanoma
LOX IMVI melanoma = tested on: LOX IMVI melanoma
SK-MEL-28 melanoma = tested on: SK-MEL-28 melanoma
SK-MEL-2 melanoma = tested on: SK-MEL-2 melanoma
EKVX NSCLC = tested on: EKVX NSCLC
SN12C renal = tested on: SN12C renal
UO-31 renal = tested on: UO-31 renal
TK-10 renal = tested on: TK-10 renal
ACHN renal = tested on: ACHN renal
CAKI-1 renal = tested on: CAKI-1 renal
A498 renal = tested on: A498 renal
CCRF-CEM leukemia = tested on: CCRF-CEM leukemia
MOLT-4 leukemia = tested on: MOLT-4 leukemia

Measured: growth

Cc1sc2nc(NCCc3c[nH]c4ccc(Cl)cc34)[nH]c(=O)c2c1C
inactive: HT29 colon 19.6% | SNB-75 CNS 23.5% | SNB-19 CNS 63.8% | U251 CNS 32.3% | PC-3 prostate 29.2% | SK-MEL-5 melanoma 50.4% | UACC-62 melanoma 42.3% | LOX IMVI melanoma 26.5% | SK-MEL-28 melanoma 70.1% | SK-MEL-2 melanoma 78.5% | EKVX NSCLC 41.7% | SN12C renal 51.7% | UO-31 renal 18.6% | TK-10 renal 63.9% | ACHN renal 42.9% | CAKI-1 renal 12% | A498 renal 69.4% | CCRF-CEM leukemia 33.9% | MOLT-4 leukemia 38.7%
active: HCT-15 colon 7.96%

C=C(C)[C@@H]1CC[C@]2(C(=O)O)CC[C@]3(C)[C@H](CC[C@@H]4[C@@]5(C)CCC(NC(=O)c6cccc(OC(C)=O)c6OC(C)=O)C(C)(C)[C@@H]5CC[C@]43C)[C@@H]12 (stereo not given in full)
active: HCT-15 colon 6.94% | HT29 colon 8.01% | U251 CNS 9.78% | SK-MEL-5 melanoma -81.7% | UACC-62 melanoma -38.3% | LOX IMVI melanoma -74.1% | EKVX NSCLC 2.51% | UO-31 renal -39% | ACHN renal 3.98% | CAKI-1 renal 3.74% | A498 renal -21.9% | MOLT-4 leukemia 8.43%
inactive: SNB-75 CNS 12.5% | SNB-19 CNS 26% | PC-3 prostate 17.6% | SK-MEL-28 melanoma 12% | SK-MEL-2 melanoma 14.9% | SN12C renal 12.5% | TK-10 renal 19.7% | CCRF-CEM leukemia 10.4%

CCOC(=O)c1cc(C)n(-c2ccc(C(=O)O)cc2)c1C
inactive: HCT-15 colon 24.8% | HT29 colon 37.8% | SNB-75 CNS 130% | SNB-19 CNS 94.5% | U251 CNS 96.3% | PC-3 prostate 83.3% | SK-MEL-5 melanoma 92% | UACC-62 melanoma 86.7% | LOX IMVI melanoma 80.2% | SK-MEL-28 melanoma 127% | SK-MEL-2 melanoma 32% | EKVX NSCLC 118% | SN12C renal 87.9% | UO-31 renal 86.7% | TK-10 renal 93.5% | CAKI-1 renal 79.7% | A498 renal 111% | CCRF-CEM leukemia 92.2% | MOLT-4 leukemia 92.3%
active: ACHN renal 2.34%

O=C(CSc1nc2sc3c(c2c(=O)n1-c1ccccc1)CCCCC3)N/N=C/c1cccc([N+](=O)[O-])c1
active: SNB-75 CNS 6.05%
inactive: HCT-15 colon 53.8% | HT29 colon 32.3% | SNB-19 CNS 83.6% | U251 CNS 49.1% | PC-3 prostate 38.5% | SK-MEL-5 melanoma 67.6% | UACC-62 melanoma 65.9% | LOX IMVI melanoma 76.5% | SK-MEL-28 melanoma 74% | SK-MEL-2 melanoma 90.2% | EKVX NSCLC 70.3% | SN12C renal 66.8% | UO-31 renal 75.7% | TK-10 renal 96.2% | ACHN renal 80.6% | CAKI-1 renal 60% | A498 renal 83.7% | CCRF-CEM leukemia 76.6% | MOLT-4 leukemia 70.5%

COCCn1cc(-c2nc(-c3cc4cccnc4[nH]3)cs2)c2cc(OC)ccc21
inactive: HCT-15 colon 20.3% | HT29 colon 30.9% | SNB-19 CNS 61.6% | U251 CNS 32.8% | PC-3 prostate 10.4% | SK-MEL-5 melanoma 39.1% | UACC-62 melanoma 49.8% | LOX IMVI melanoma 33.2% | SK-MEL-28 melanoma 62.8% | SK-MEL-2 melanoma 37.8% | EKVX NSCLC 16.9% | SN12C renal 48.5% | UO-31 renal 10.9% | ACHN renal 22.4% | CAKI-1 renal 34.4% | CCRF-CEM leukemia 12.4% | MOLT-4 leukemia 26.6%
active: SNB-75 CNS 9.81% | TK-10 renal -4.75% | A498 renal -0.329%

COc1ccc(C(=O)Nc2cccc(-c3cc(=O)c4c(OC)c(OC)c(OC)cc4o3)c2)cc1
inactive: HCT-15 colon 45.2% | HT29 colon 46.7% | SNB-75 CNS 67.6% | SNB-19 CNS 64.6% | U251 CNS 72.3% | PC-3 prostate 31.9% | SK-MEL-5 melanoma 50.2% | UACC-62 melanoma 55.4% | LOX IMVI melanoma 41.9% | SK-MEL-28 melanoma 69% | SK-MEL-2 melanoma 61.3% | EKVX NSCLC 77.3% | SN12C renal 50% | UO-31 renal 26.5% | TK-10 renal 76.7% | ACHN renal 47% | CAKI-1 renal 57.4% | A498 renal 69.3% | CCRF-CEM leukemia 27.5% | MOLT-4 leukemia 23.3%

c1csc(-c2ccc(CNc3c4ccccc4nc4ccccc34)cc2)c1
active: HCT-15 colon -66.2% | HT29 colon -46.8% | U251 CNS -72.7% | SK-MEL-5 melanoma -90.7% | LOX IMVI melanoma -90.7% | SK-MEL-28 melanoma -86% | A498 renal -2.45% | CCRF-CEM leukemia 2.57% | MOLT-4 leukemia 1.96%
inactive: SNB-75 CNS 36.1% | SNB-19 CNS 46.2% | PC-3 prostate 24% | UACC-62 melanoma 64.5% | SK-MEL-2 melanoma 80.8% | EKVX NSCLC 59% | SN12C renal 63.2% | UO-31 renal 27.9% | TK-10 renal 65.1% | ACHN renal 58.6% | CAKI-1 renal 35.5%

Cc1c(O)cc(-c2cnc(Nc3ccccc3)s2)c(O)c1C
inactive: HCT-15 colon 92.2% | HT29 colon 109% | SNB-75 CNS 104% | SNB-19 CNS 106% | U251 CNS 100% | PC-3 prostate 76% | SK-MEL-5 melanoma 93.4% | UACC-62 melanoma 78.1% | LOX IMVI melanoma 78.3% | SK-MEL-28 melanoma 104% | SK-MEL-2 melanoma 99.4% | EKVX NSCLC 87.9% | SN12C renal 94% | UO-31 renal 86.9% | TK-10 renal 134% | ACHN renal 91.6% | CAKI-1 renal 86.9% | A498 renal 75.1% | CCRF-CEM leukemia 78.5% | MOLT-4 leukemia 62.8%

C[PH+](c1nc2ccccc2nc1[PH+](C)C(C)(C)C)C(C)(C)C.C[PH+](c1nc2ccccc2nc1[PH+](C)C(C)(C)C)C(C)(C)C.[Au+].[Cl-] (stereo not given)
active: HCT-15 colon -80.9% | HT29 colon -100% | SNB-75 CNS -98.4% | SNB-19 CNS -100% | U251 CNS -86.8% | PC-3 prostate -83.9% | SK-MEL-5 melanoma -100% | UACC-62 melanoma -79.5% | LOX IMVI melanoma -85.5% | SK-MEL-28 melanoma -85% | SK-MEL-2 melanoma -76.6% | EKVX NSCLC -82.5% | SN12C renal -59.1% | UO-31 renal -90.9% | TK-10 renal -91.6% | ACHN renal -97.1% | CAKI-1 renal -93.4% | A498 renal -99.1% | MOLT-4 leukemia 8.3%
inactive: CCRF-CEM leukemia 12.2%

O=S(=O)(Nc1cc(Cl)ccc1Cl)c1ccc(-c2cnc(C3CC3)o2)cc1
inactive: HCT-15 colon 26.2% | SNB-19 CNS 31.7% | U251 CNS 30.2% | PC-3 prostate 38.3% | SK-MEL-5 melanoma 31.1% | UACC-62 melanoma 33.2% | LOX IMVI melanoma 35.8% | SK-MEL-28 melanoma 63.2% | SK-MEL-2 melanoma 39% | EKVX NSCLC 58.7% | SN12C renal 60.3% | UO-31 renal 49.6% | TK-10 renal 60% | ACHN renal 34.2% | CAKI-1 renal 33.5% | CCRF-CEM leukemia 20% | MOLT-4 leukemia 44.1%
active: HT29 colon 5.45% | SNB-75 CNS -8.98% | A498 renal -7.01%

CCC1=C[C@@H]2C[C@]3(C(=O)OC)c4[nH]c5ccccc5c4CC[N@+](CC(=O)Nc4cc5c(cc4OC)N(C)[C@H]4[C@@](O)(C(=O)OC)[C@H](OC(C)=O)[C@]6(CC)C=CCN7CC[C@]54[C@@H]76)(C2)[C@H]13
inactive: HCT-15 colon 108% | HT29 colon 109% | SNB-75 CNS 98.8% | SNB-19 CNS 110% | U251 CNS 97.3% | PC-3 prostate 93.2% | SK-MEL-5 melanoma 101% | UACC-62 melanoma 97.7% | LOX IMVI melanoma 99.1% | SK-MEL-28 melanoma 109% | SK-MEL-2 melanoma 105% | EKVX NSCLC 105% | SN12C renal 105% | UO-31 renal 84.4% | TK-10 renal 98.6% | ACHN renal 106% | CAKI-1 renal 93.2% | A498 renal 121% | CCRF-CEM leukemia 80.6% | MOLT-4 leukemia 108%

COc1cc2ncnc(Nc3ccc(S(=O)(=O)Nc4cc(C)on4)cc3)c2cc1OCCCN1CCN(c2ccc(F)cc2)CC1
inactive: HCT-15 colon 110% | HT29 colon 112% | SNB-75 CNS 85.4% | SNB-19 CNS 97.3% | U251 CNS 93.6% | PC-3 prostate 101% | SK-MEL-5 melanoma 103% | UACC-62 melanoma 91% | LOX IMVI melanoma 89.8% | SK-MEL-28 melanoma 107% | SK-MEL-2 melanoma 113% | EKVX NSCLC 109% | SN12C renal 100% | UO-31 renal 77.5% | TK-10 renal 115% | ACHN renal 97.4% | CAKI-1 renal 87.7% | A498 renal 91.9% | CCRF-CEM leukemia 103% | MOLT-4 leukemia 102%

CC1OC(n2c3ccccc3c3c4c(c5c6ccccc6[nH]c5c32)C(=O)N(CCN2CCCC2)C4=O)CC(O)C1O (stereo not given)
active: HT29 colon -49.9%
inactive: HCT-15 colon 10.7% | SNB-75 CNS 12.1% | SNB-19 CNS 35.1% | U251 CNS 37.9% | PC-3 prostate 33.2% | SK-MEL-5 melanoma 61.3% | UACC-62 melanoma 67.7% | LOX IMVI melanoma 25.3% | SK-MEL-28 melanoma 91.4% | SK-MEL-2 melanoma 86.5% | EKVX NSCLC 57% | SN12C renal 42% | UO-31 renal 44.5% | TK-10 renal 68.9% | ACHN renal 16.6% | CAKI-1 renal 20.1% | A498 renal 55.5% | CCRF-CEM leukemia 27.2% | MOLT-4 leukemia 11.3%

CCOc1ccc(NC(=O)CSc2oc(-c3ccccc3)nc2S(=O)(=O)c2ccc(C)cc2)cc1
inactive: HCT-15 colon 63.8% | HT29 colon 50.9% | SNB-75 CNS 45.3% | SNB-19 CNS 70.7% | U251 CNS 41.2% | PC-3 prostate 62.3% | SK-MEL-5 melanoma 81.2% | UACC-62 melanoma 66.2% | LOX IMVI melanoma 54.1% | SK-MEL-28 melanoma 79.3% | SK-MEL-2 melanoma 96.6% | EKVX NSCLC 75.1% | SN12C renal 85.2% | UO-31 renal 103% | TK-10 renal 82.4% | ACHN renal 58.9% | CAKI-1 renal 83.9% | A498 renal 86.2% | CCRF-CEM leukemia 84.8% | MOLT-4 leukemia 66.1%
